This note sets out measurements from PubChem BioAssay (Tox21).

Assay [1] can be described thus: qHTS assay to identify small molecule antagonists of the glucocorticoid receptor (GR) signaling pathway - cell viability counter screen (AID 720693). Further: nearly all actives have a fitted effect of over 55% in size. Further: potency means the concentration at half of the fitted maximal effect. On the technique in general: In qHTS, concentration-response curves come from the screen itself.
Assay [2] is described as follows: qHTS assay for identifying genotoxic compounds that show differential cytotoxicity against isogenic chicken DT40 cell lines with known DNA damage response pathways - wild type cell line (AID 743012). Further: nearly all actives have a fitted effect of over 60% in size. Further: potency means the concentration at half of the fitted maximal effect. An outline of the steps:
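Using parental DT40 (300 cells/well), compounds delivered in DMSO incubate 40 h at 37 C/5% CO2. CellTiter-Glo reagent then stands 30 min at room temperature, and luminescence gives cell viability.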

The nature of assay [3]: qHTS assay for identifying genotoxic compounds that show differential cytotoxicity against isogenic chicken DT40 cell lines with known DNA damage response pathways - Rad54/Ku70 mutant cell line (AID 743015). Further: nearly all actives have a fitted effect of over 60% in size. Further: potency means the concentration at half of the fitted maximal effect.
The nature of assay [4]: qHTS assay to identify small molecule antagonists of the androgen receptor (AR) signaling pathway - cell viability counter screen (AID 743033; further: nearly all actives have a fitted effect of over 45% in size).
The nature of assay [5]: qHTS assay to identify small molecule antagonists of the androgen receptor (AR) signaling pathway using the MDA cell line - cell viability counter screen (AID 743041; further: nearly all actives have a fitted effect of over 45% in size; further: potency means the concentration at half of the fitted maximal effect). The procedure, abridged: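 Viability counter screen run alongside the AR antagonist reporter: cells seeded 5 h before compound, R1881 added, 16 h incubation at 37C without CO2, fluorescent CellTiter-Fluor signal quantified.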

The target of assay [6] is Androgen receptor (Homo sapiens) (UniProt P10275). As to the kind of experiment: qHTS assay to identify small molecule agonists of the androgen receptor (AR) signaling pathway using the MDA cell line (AID 743040; further: nearly all actives have a fitted effect of over 20% in size; further: potency means the concentration at half of the fitted maximal effect). An outline of the steps: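 Luminescence from ONE-Glo, read after 30 min at room temperature, reflects MMTV-driven luciferase in MDA-kb2 cells (AR- and GR-responsive). Treatment lasted 16 h at 37C, 0% CO2.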

For assay [7] the target is unchanged. As to the kind of experiment: qHTS assay to identify small molecule antagonists of the androgen receptor (AR) signaling pathway using the MDA cell line (AID 743042; further: nearly all actives have a fitted effect of over 55% in size). The procedure, abridged:
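MDA-kb2 cells (human breast carcinoma, stably carrying an MMTV-luciferase reporter responsive to AR and GR) were plated at 3,000 cells/well and preincubated 5 hr at 37C, then given compound plus R1881 agonist for 16 h. ONE-Glo luminescence was read.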

For assay [8] the target is unchanged. As to the kind of experiment: qHTS assay to identify small molecule agonists of the androgen receptor (AR) signaling pathway (AID 743036; active means well fitted activation curve with a large enough effect in the signal ratio in the repeat runs, with a control signal flat, not every such curve was filed as active; the % refers to the signal ratio). The procedure, abridged:
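HEK293 cells stably carrying a UAS-driven beta-lactamase reporter (GeneBLAzer AR-UAS-bla-GripTite) were plated at 2,000 cells/well, rested 4 h at 37C, then exposed to compounds in DMSO for 16 h. LiveBLAzer B/G FRET substrate was added for 2 h at room temperature; fluorescence read.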

Records with an inconclusive call do not appear. Activity calls are given as the source filed them. Unless noted, the call rests on the fitted dose curve; in most records, active means well fitted curve in the direction sought with a large enough effect in the repeat runs; inconclusive means weak or mixed curves; inactive means no such curve, though single readings can be large; an effect the other way counts as inactive or inconclusive.

Sequence of Androgen receptor (Homo sapiens) (P10275 whole entry, looked up): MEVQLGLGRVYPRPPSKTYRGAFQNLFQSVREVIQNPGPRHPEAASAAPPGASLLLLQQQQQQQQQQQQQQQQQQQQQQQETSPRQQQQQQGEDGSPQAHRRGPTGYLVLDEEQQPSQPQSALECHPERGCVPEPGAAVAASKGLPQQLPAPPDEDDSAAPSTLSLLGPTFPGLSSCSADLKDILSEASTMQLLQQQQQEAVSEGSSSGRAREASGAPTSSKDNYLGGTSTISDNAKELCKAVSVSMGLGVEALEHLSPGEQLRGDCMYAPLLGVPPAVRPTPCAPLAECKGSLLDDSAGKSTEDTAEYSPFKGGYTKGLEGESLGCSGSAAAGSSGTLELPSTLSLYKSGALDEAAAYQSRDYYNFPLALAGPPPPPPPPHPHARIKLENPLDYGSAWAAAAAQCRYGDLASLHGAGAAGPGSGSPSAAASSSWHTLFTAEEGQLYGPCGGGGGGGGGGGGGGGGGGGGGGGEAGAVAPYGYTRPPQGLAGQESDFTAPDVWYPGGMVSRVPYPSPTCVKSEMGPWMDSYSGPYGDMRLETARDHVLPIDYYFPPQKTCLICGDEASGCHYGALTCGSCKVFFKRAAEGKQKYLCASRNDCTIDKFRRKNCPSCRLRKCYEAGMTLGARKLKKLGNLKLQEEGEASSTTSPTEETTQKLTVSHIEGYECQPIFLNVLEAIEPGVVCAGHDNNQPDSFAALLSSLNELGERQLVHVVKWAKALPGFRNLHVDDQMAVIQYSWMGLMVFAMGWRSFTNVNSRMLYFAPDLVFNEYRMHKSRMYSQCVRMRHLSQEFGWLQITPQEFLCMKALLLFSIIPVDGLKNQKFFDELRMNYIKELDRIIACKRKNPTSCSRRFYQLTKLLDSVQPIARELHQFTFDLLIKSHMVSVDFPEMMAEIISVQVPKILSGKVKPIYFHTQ

For `CSc1nc2cc(Oc3cccc(Cl)c3Cl)c(Cl)cc2[nH]1`, the figures for the Potency in assay [1], in assay [2] and in assay [3] were 10.7 µM (active), 18.8 µM (active) and 21.1 µM (active), respectively. For the same compound, the Potency entry in assay [4] and in assay [5] was “inactive” each time.
In the case of `O=C1N=C2SCCN2C(=O)C1Cc1ccc(Cl)cc1` (stereo not drawn), the Potency result in assay [1], in assay [2], in assay [3], in assay [4] and in assay [5] was “inactive” throughout.
Consider `CCCCC/C=C\CCC(=O)N[C@H]1[C@H](Oc2c3cc4cc2Oc2ccc(cc2Cl)[C@@H](O[C@@H]2O[C@H](CO)[C@@H](O)[C@H](O)[C@H]2NC(C)=O)[C@@H]2NC(=O)[C@H](NC(=O)[C@@H]4NC(=O)[C@H]4NC(=O)[C@@H](Cc5ccc(c(Cl)c5)O3)NC(=O)[C@H](N)c3ccc(O)c(c3)Oc3cc(O)cc4c3)c3ccc(O)c(c3)-c3c(O[C@H]4O[C@H](CO)[C@@H](O)[C@H](O)[C@@H]4O)cc(O)cc3[C@@H](C(=O)O)NC2=O)O[C@H](CO)[C@@H](O)[C@@H]1O`, for which the Potency result in assay [1], in assay [2], in assay [3], in assay [4] and in assay [5] was “inactive” in each case.
For the compound `CC(=O)O[C@H]1C[C@@H]2CC[C@@H]3[C@H](CC[C@@]4(C)[C@H]3C[C@H](N3CC[N+](C)(C)CC3)[C@@H]4OC(C)=O)[C@@]2(C)C[C@@H]1N1CC[N+](C)(C)CC1`, the Potency result in assay [1], in assay [2], in assay [3], in assay [4] and in assay [5] was “inactive” throughout.
In the case of `C[C@H]1C[C@@H]2[C@H]([C@@H](O)C[C@@]3(C)[C@H]2CC[C@]3(O)C(=O)COC(=O)CCC(=O)O)[C@@]2(C)C=CC(=O)C=C12`, the Potency result in assay [1], in assay [2], in assay [3], in assay [4] and in assay [5] was “inactive” throughout.
Take `COc1ccc(C[C@H](C)NC[C@@H](O)c2ccc(O)c(NC=O)c2)cc1`: the Potency entry in assay [1], in assay [4] and in assay [5] was “inactive” in each case. Also, the Potency in assay [2] and in assay [3] was 26.6 µM (active) throughout.
Consider `C[C@@H]1C[C@H]2[C@@H]3CCC4=CC(=O)C=C[C@]4(C)[C@@]3(F)[C@@H](O)C[C@]2(C)[C@@]1(O)C(=O)COC(=O)c1cccc(S(=O)(=O)O)c1`, for which the Potency entry in assay [1], in assay [2], in assay [3], in assay [4], in assay [5] and in assay [7] was “inactive” throughout. Also, in assay [6], the Potency was 0.0841 µM (active).
Regarding `O=P(O)(O)OC[C@H](O)CO`, the Potency result in assay [1], in assay [2], in assay [3], in assay [4] and in assay [5] was “inactive” throughout.
Regarding `CC(C)(C)NC[C@H](O)COc1ccccc1C1CCCC1`, the Potency entry in assay [1], in assay [4] and in assay [5] was “inactive” in each case. Further, the Potency in assay [2] is 6.39 µM (active); in assay [3], 10.1 µM (active).
In the case of `CC(/C=C/C=C(\C)C(=O)O[C@@H]1O[C@H](CO[C@@H]2O[C@H](CO)[C@@H](O)[C@H](O)[C@H]2O)[C@@H](O)[C@H](O)[C@H]1O)=C\C=C\C=C(C)\C=C\C=C(/C)C(=O)O[C@@H]1O[C@H](CO[C@@H]2O[C@H](CO)[C@@H](O)[C@H](O)[C@H]2O)[C@@H](O)[C@H](O)[C@H]1O`, the Potency entry in assay [1], in assay [2], in assay [3], in assay [4] and in assay [5] was “inactive” in each case.
Regarding `CCC(=O)NS(=O)(=O)c1ccc(-c2c(-c3ccccc3)noc2C)cc1`, the Potency result in assay [1], in assay [2], in assay [3], in assay [4] and in assay [5] was “inactive” each time.
For `CNC(=O)c1c(I)c(C(=O)NCC(=O)Nc2c(I)c(C(=O)O)c(I)c(C(=O)NCCO)c2I)c(I)c(N(C)C(C)=O)c1I`, the Potency result in assay [1], in assay [2], in assay [3], in assay [4] and in assay [5] was “inactive” in each case.
Regarding `O=[N+]([O-])O[C@@H]1CO[C@H]2[C@@H]1OC[C@@H]2O`, the Potency result in assay [1], in assay [2], in assay [3], in assay [4] and in assay [5] was “inactive” each time.
`CCCCC(=O)O[C@H]1CC[C@H]2[C@@H]3CCc4cc(O)ccc4[C@H]3CC[C@]12C`: the Potency result in assay [1], in assay [4] and in assay [5] was “inactive” each time. The Potency was 18.8 µM (active) in assay [2] and 16.8 µM (active) in assay [3].
As to `COC(=O)CCC[N+](C)(C)C`, the Potency result in assay [1], in assay [2], in assay [3], in assay [4] and in assay [5] was “inactive” in each case.
In the case of `CN(C)CCOc1ccccc1Cc1ccccc1` (tested in a mixture with another compound), the Potency entry in assay [1], in assay [4] and in assay [5] was “inactive” throughout. In addition, the Potency is 26.6 µM (active) in assay [2] and 29.8 µM (active) in assay [3].
For `CC1CC(OC(=O)C(O)c2ccccc2)CC(C)(C)C1` (stereo not drawn), the Potency entry in assay [1] and in assay [5] was “inactive” throughout. Further, the Potency in assay [2] was 11.9 µM (active); in assay [3] it was 21.1 µM (active).
Take `C=CCCCCCCCCC(=O)OC`: the Potency entry in assay [1], in assay [2], in assay [4] and in assay [5] was “inactive” each time.
For the compound `NCc1ccccc1CC(=O)N[C@@H]1C(=O)N2C(C(=O)O)=C(CSc3nnnn3CC(=O)O)CS[C@H]12`, the Potency entry in assay [1], in assay [2], in assay [3] and in assay [5] was “inactive” in each case.
For the compound `CCCCCCCCCCCCCCCCOCCOCCOCCOCCOCCOCCOCCOCCOCCOCCOCCOCCOCCOCCOCCOCCOCCOCCOCCOCCO`, the Potency is 13.4 µM (active) in assay [1], 2.37 µM (active) in assay [2], 29.8 µM (active) in assay [3] and 29.8 µM (active) in assay [5].
On to `CCC(=O)OCC(=O)[C@@]1(OC(=O)CC)[C@H](C)C[C@H]2[C@@H]3CCC4=CC(=O)C=C[C@]4(C)[C@@]3(F)[C@@H](O)C[C@@]21C`, for which the Potency result in assay [1] and in assay [5] was “inactive” each time. Besides, the Potency in assay [2] was 23.7 µM (active); in assay [3] it was 26.6 µM (active).
As to `Nc1c(Br)cc(Br)cc1CNC1CCC(O)CC1` (stereo not drawn), the Potency result in assay [1], in assay [2], in assay [4], in assay [5] and in assay [7] was “inactive” throughout. Also, the Potency in assay [6] is 1.88 µM (active).
`CC(C)[C@@H]1CC[C@@H](C)C[C@H]1OC(=O)c1ccccc1O`: the Potency result in assay [1], in assay [2], in assay [3], in assay [8], in assay [6] and in assay [5] was “inactive” throughout. In assay [7], the Potency entry is “inactive”.
Turning to `CCN(CC)CCOC(=O)c1ccc(N)cc1Cl`, the Potency entry in assay [1], in assay [2], in assay [3], in assay [4] and in assay [5] was “inactive” each time.
As for `O=C(OC1C[C@@H]2CC3C[C@H](C1)N2CC3=O)c1c[nH]c2ccccc12` (stereo partly drawn), the Potency entry in assay [1], in assay [4] and in assay [5] was “inactive” in each case. Further, the Potency in assay [2] was 26.6 µM (active).
In the case of `CCOC(=O)Nc1ccc2c(c1)N(C(=O)CN(C)C)c1ccccc1CC2`, the Potency entry in assay [1] and in assay [4] was “inactive” in each case. In addition, the Potency in assay [2] is 61.1 µM (active).
As to `CC(C)=CCC/C(C)=C/C=C/C(C)=C/C=C/C(C)=C/C=C/C=C(C)/C=C/C=C(C)/C=C/C=C(\C)CCC=C(C)C`, the Potency entry in assay [1], in assay [4], in assay [6], in assay [5] and in assay [7] was “inactive” throughout. In assay [2], the Potency was 29.8 µM (active).
